A selection: hits, their analogues and other compounds. The true share with any hit is near 6.3%.
tim23-1 inh – growth inhibitors of tim23-1 mutant yeast, primary screen, luminescence, uHTS | S. cerevisiae tim23-1 growth, BacTiter-Glo luminescence, 24 h | inhibition, % at 20 µM | 330,000 tested, 1.3% active | AID 463212, 2010;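 active = growth inhibition of the mutant yeast at or above 50%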;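 also: temperature-sensitive mutant grown at 25 °C; plate controls were DMSO-treated mutant yeast for no effect and medium wells lacking yeast for full effect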
tim10-1 inh – growth inhibitors of tim10-1 mutant yeast, primary screen, luminescence, uHTS | S. cerevisiae tim10-1 ts strain growth, BacTiter-Glo, 24 h | inhibition, % at 20 µM | 330,000 tested, 2.2% active | AID 463190, 2010;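 active = inhibition of at least 40%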;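 also: mutant grown at 25 °C; 0% = DMSO wells with yeast and 100% = wells holding no yeast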
TIM10 inh – growth inhibitors of isogenic TIM10 control yeast, primary screen, counter-screen for tim10-1 yeast inhibitor project, luminescence, uHTS. S. cerevisiae TIM10 strain growth, BacTiter-Glo luminescence, 24 h. inhibition, % at 10 µM. 330,000 tested, 1.4% active;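 active = inhibition of 40% or more at the single tested concentration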;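 also: wild-type TIM10 isogenic control strain grown at permissive 25 °C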
MPTP inh – mitochondrial permeability transition pore inhibitors, primary screen, biochemical, isolated mouse mitochondria, absorbance. inhibition, % at 10 µM. AID 602449, 2012. Ca2+ swelling absorbance, 30 min. 360,000 tested, 1.4% active;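 active = inhibition of 50% or more, scaled per plate between neutral and stimulator controls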;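 also: 0% = DMSO wells given calcium and 100% = 1 mM EGTA wells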
Mdm2-MdmX inh – inhibitors of human Mdm2-MdmX association, primary screen, cell-based, luminescence, split luciferase, SaOS-2, uHTS | SaOS-2 split-luciferase Mdm2/MdmX complementation | 330,000 tested, 3% active | inhibition, % at 8 µM | Protein Mdm4 (Homo sapiens) + E3 ubiquitin-protein ligase Mdm2 (Homo sapiens), …;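 active = inhibition of at least 50% at 8 µM in the primary screen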
tim10-1 conf – growth inhibitors of tim10-1 mutant yeast, confirmation, single concentration, luminescence, S. cerevisiae; 7,400 tested, 56% active; AID 463213, 2010; S. cerevisiae tim10-1 ts strain growth, BacTiter-Glo, 24 h; inhibition, % at 20 µM; shares compounds with tim10-1 inh;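 active = inhibition of yeast growth at or above a set limit in either of two repeat tests at 20 µM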;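 also: tim10-1 mutant grown at permissive 25 °C to find synthetic lethal compounds; 0% = DMSO yeast wells and 100% = medium wells without yeast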
tim10 confirm – growth inhibitors of wild-type TIM10 yeast, confirmation, counter-screen for tim10-1 synthetic lethality project, single concentration, luminescence, S. cerevisiae. shares compounds with TIM10 inh. S. cerevisiae tim10 strain growth, BacTiter-Glo luminescence, 24 h. inhibition, % at 10 µM. 4,600 tested, 63% active. AID 463215, 2010;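 active = inhibition of yeast growth at or above a set limit in either of two replicates at 10 µM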;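 also: this counterscreen used the strain with wild-type TIM10; 0% = yeast with DMSO and 100% = medium wells lacking yeast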
tim23-1 conf – tim23-1 mutant yeast growth inhibitors, confirmation, luminescence, single concentration; S. cerevisiae tim23-1 growth, BacTiter-Glo luminescence, 24 h; 4,400 tested, 83% active; inhibition, % at 20 µM; shares compounds with tim23-1 inh; AID 463218, 2010;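 active = inhibition above about 39% in either of two replicate wells at 20 µM, limit read from the data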;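 also: temperature-sensitive tim23-1 mutant grown at 25 °C; 0% = DMSO wells with yeast and 100% = medium wells without yeast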
Mdm2-MdmX conf – Mdm2-MdmX complex disruptors, retested hits, confirmation, luminescence, single concentration. shares compounds with Mdm2-MdmX inh. Mdm2-MdmX binding, luminescent assay. inhibition, % at 8 µM. 10,000 tested, 55% active. AID 489028, 2010; in the data active = inhibition above about 40%
FLuc counter – full-length luciferase signal inhibition, confirmation, counter-screen for Mdm2/MdmX interaction inhibitor project, cell-based, single concentration, SaOS-2; SaOS-2 full-length luciferase counterscreen, luminescence; inhibition, % at 8 µM; shares compounds with Mdm2-MdmX inh; 6,200 tested, 77% active;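 active = mean inhibition at 8 µM reaching about 37%, which flags the compound as non-specific, limit read from the data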;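 also: p53-null SaOS-2 cells with luciferase driven by a doxycycline-inducible promoter; compound on cells about two nights before reading with doxycycline added after day one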
The depositor's hits bear a star.

N=c1c2c(-c3ccccc3)c(-c3ccccc3)n(Cc3ccccc3)c2ncn1CCO was read as tim23-1 inh 32.3, tim10-1 inh 46.8*, TIM10 inh 47.8*, MPTP inh 0.0, Mdm2-MdmX inh 72.8*, tim10-1 conf 36.3*, tim10 confirm 29.4, Mdm2-MdmX conf 65.3* and FLuc counter 40.2*.
`O=C(CSc1nc(N2CCCCC2)nc(N2CCCCC2)n1)c1ccccc1` gave tim23-1 inh 23.4, tim10-1 inh 14.1, TIM10 inh -11.0, MPTP inh 1.5 and Mdm2-MdmX inh 21.6.
For O=C(Nc1ccccc1N1CCN(C(=O)c2ccc(Cl)cc2)CC1)c1ccc([N+](=O)[O-])o1 the results were tim23-1 inh 29.8, tim10-1 inh 43.5*, TIM10 inh 10.7, MPTP inh 0.4, Mdm2-MdmX inh 55.2*, tim10-1 conf 23.9 and Mdm2-MdmX conf 32.8.
`COc1cc(C2c3cc4c(cc3C(O)C3COCC23)OCO4)cc(OC)c1OC` (stereo unspecified) gave MPTP inh 0.5.
For CCC(C(=O)O/N=C(\N)c1ccc(Cl)cc1)c1ccccc1 (stereo unspecified) the results were tim23-1 inh 11.4, tim10-1 inh 74.9*, TIM10 inh 62.6*, MPTP inh 3.1, Mdm2-MdmX inh 64.1*, tim10-1 conf 62.6*, tim10 confirm 70.5* and Mdm2-MdmX conf 13.8.
For COCCN(C(=O)CCl)C(C(=O)NC1CCCCC1)c1ccccc1C (stereo unspecified) the results were tim23-1 inh 50.4*, tim10-1 inh 55.1*, TIM10 inh 46.9*, MPTP inh 0.4, Mdm2-MdmX inh 97.2*, tim10-1 conf 44.1*, tim10 confirm 5.0, tim23-1 conf 53.2*, Mdm2-MdmX conf 72.2* and FLuc counter 37.9*.
Screening CCC(C(=O)O/N=C(\N)c1ccc(C)cc1)c1ccccc1 (stereo unspecified) returned tim23-1 inh 54.1*, tim10-1 inh 68.7*, TIM10 inh 64.5*, MPTP inh -1.8, Mdm2-MdmX inh 50.5*, tim10-1 conf 60.9*, tim10 confirm -14.9, tim23-1 conf 67.6* and Mdm2-MdmX conf 17.6.
For Cc1cccc(NC(c2ccc(C)s2)c2ccc3ccc(C)nc3c2O)n1 (stereo unspecified) the results were tim23-1 inh 57.2*, tim10-1 inh 93.1*, TIM10 inh 34.2, MPTP inh 0.3, Mdm2-MdmX inh 97.9*, tim10-1 conf 86.4*, tim23-1 conf 45.0*, Mdm2-MdmX conf 60.8* and FLuc counter 23.7.
`NC(=S)NN=C1C=CCCC1` gave MPTP inh -0.4.
`CN1C(=O)/C(=C/c2cccc(Cl)c2)Sc2ccc(C(=O)N3CCCC3)cc21` gave tim23-1 inh 32.8, tim10-1 inh 51.9*, TIM10 inh 10.1, Mdm2-MdmX inh 73.2*, tim10-1 conf 9.8 and Mdm2-MdmX conf 12.6.
